Screening data deposited in PubChem BioAssay by PCMD.
Most compounds without a hit are left out; they make up all but 0.33% or so of the library.
FXIIa single: blocks human coagulation factor XIIa activity | P00748 | purified human FXIIa, AMC substrate fluorescence, 2 h | inhibition, % at 10 µM | 33,000 tested, 0.2% active; in the data active = inhibition above about 30%
FXIa inh: blocks human coagulation factor XIa activity | 33,000 tested, 0.3% active | inhibition, % at 10 µM | P03951 | purified human FXIa, fluorogenic AMC substrate cleavage;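 active = inhibition above 40% in the primary screen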
Each line names hits and unclear results; the compound was inactive in the other large screens.

O=c1cccc2n1CC1CC2CN(S(=O)(=O)c2ccccc2)C1 (stereo unspecified)	FXIa inh 41.7
Cc1c(C(=O)N2CCC3(CC2)OCCO3)sc2ncnc(N3CCN(c4ccccn4)CC3)c12	none
O=C(Nc1ccc(F)cc1)N1CC2CC(C1)c1cccc(=O)n1C2 (stereo unspecified)	none
